Compound activity from PubChem BioAssay.
SMN2 splice up: qHTS Assay for Enhancers of SMN2 Splice Variant Expression; HEK293 SMN2-luciferase splicing reporter, luminescence, 30-36 h; Potency, µM (doses to about 46.1 µM), actives largely listed as activators; 210,000 compounds, 2.8% hits; AID 1458, 2008; note: nearly all actives have a fitted effect of over 55% in size
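HEK293 cells carry an SMN2 minigene-luciferase reporter in which exon 7 inclusion puts luciferase in frame. Cells were seeded at 2000 cells/well, attached for 10-12 hours, then exposed to compounds for 30-36 hours at 37C before ONE-Glo luminescence.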
NPC1 promoter act: qHTS Assay for NPC1 Promoter Activators; Potency, µM (highest dose often 9.22 µM), hits mostly activators; 320,000 compounds, 2.4% hits; Huh7 NPC1 promoter luciferase reporter, 24 h; AID 485313, 2010; note: nearly all actives have a fitted effect of over 60% in size
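Huh7 cells stably carrying NPC1 promoter–luciferase, plated in Opti-MEM with 10% FBS for 2 h, were exposed to compound in DMSO for 24 h at 37 °C; luciferase reagent was added for 10 min and luminescence read.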
Rab9 prom act: qHTS Assay for Rab9 Promoter Activators; Huh7 Rab9 promoter-luciferase reporter, luminescence, 24 h; Potency, µM (top dose mostly 9.22 µM), actives largely listed as activators; 320,000 compounds, 2.8% hits; AID 485297, 2010; note: nearly all actives have a fitted effect of over 60% in size
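Measured in stably transfected Huh7 cells bearing a Rab9 promoter–luciferase construct: 24 h compound treatment at 37 °C, followed by luminescence detection.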
ELG1 genotox: qHTS screen for small molecules that induce genotoxicity in human embryonic kidney (HEK293T) cells expressing luciferase-tagged ELG1. HEK293T ELG1-luciferase reporter, luminescence, 16 h. Potency, µM (top dose mostly 46 µM), usual class: activators. 330,000 compounds, 1.3% hits. AID 504466, 2011; note: nearly all actives have a fitted effect of over 60% in size
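16 hr compound incubation (37 °C, 5% CO2) of HEK293T cells carrying luciferase-tagged ELG1; luciferase then measured by ONE-Glo luminescence after 30 min at RT.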
FLuc modulator: qHTS profiling assay for firefly luciferase inhibitor/activator using purifed enzyme and Km concentrations of substrates (counterscreen for miR-21 project) | 360,000 compounds, 6.9% hits | Potency, µM (series often up to 57.5 µM), actives largely listed as inhibitors | Luciferin 4-monooxygenase (Photinus pyralis), P08659 | purified FLuc, Km substrates, luminescence inhibition; note: nearly all actives have a fitted effect of over 55% in size
Target sequence (P08659 whole entry, looked up): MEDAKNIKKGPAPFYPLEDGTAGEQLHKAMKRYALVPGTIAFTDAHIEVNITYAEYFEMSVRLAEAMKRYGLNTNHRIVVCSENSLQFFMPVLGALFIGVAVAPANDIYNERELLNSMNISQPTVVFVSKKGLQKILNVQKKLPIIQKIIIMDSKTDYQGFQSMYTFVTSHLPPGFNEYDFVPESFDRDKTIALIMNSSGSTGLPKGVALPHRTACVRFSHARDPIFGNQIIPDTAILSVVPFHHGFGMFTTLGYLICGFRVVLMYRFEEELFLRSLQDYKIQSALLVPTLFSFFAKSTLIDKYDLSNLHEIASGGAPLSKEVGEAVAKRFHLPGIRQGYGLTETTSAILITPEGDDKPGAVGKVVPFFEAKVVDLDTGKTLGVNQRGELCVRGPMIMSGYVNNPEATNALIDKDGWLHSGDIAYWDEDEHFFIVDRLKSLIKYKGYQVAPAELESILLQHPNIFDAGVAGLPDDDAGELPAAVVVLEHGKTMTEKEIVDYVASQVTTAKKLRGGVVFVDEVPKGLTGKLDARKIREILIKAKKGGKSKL
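Biochemical qHTS of compounds, final roughly 60 µM downward over six points, against 10 nM purified firefly luciferase using Km concentrations of substrates (10 uM D-luciferin, 10 uM ATP) in Tris acetate pH 7.5 buffer; luminescence output.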
ELG1 repair inh: qHTS screen for small molecules that inhibit ELG1-dependent DNA repair in human embryonic kidney (HEK293T) cells expressing luciferase-tagged ELG1 | 330,000 compounds, 2.3% hits | Potency, µM (highest dose often 46.1 µM), usual class: inhibitors | HEK293T ELG1-luciferase reporter, luminescence, 16 h; DNA damage induced by 5-fluorouridine; note: nearly all actives have a fitted effect of over 55% in size
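Luminescence from the luciferase reporter, measured 30 min after ONE-Glo reagent at room temperature, was the read-out. Beforehand, 2,000 cells per well were exposed for 16 hr at 37 °C to 5-fluorouridine together with compound or vehicle.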
Hits are given with their value; - = inactive; ? = inconclusive; . = not tested or not shown; [ ] = dose if it differs, or a comment. In the library only some 9.2% were active in any assay of this set; here they are far more common. Calls come from the whole dose curve; as a rule, active = well fitted curve in the direction sought with a large enough effect; inconclusive = small, poorly fitted or top-dose-only effect, or another doubt; inactive = no such curve, though single readings can be large; an effect the other way counts as inactive or inconclusive.

SMILES	SMN2 splice up	NPC1 promoter act	Rab9 prom act	ELG1 genotox	FLuc modulator	ELG1 repair inh
NC(=O)c1ccc(Oc2ccc(C(N)=O)cc2)cc1	.	-	-	-	-	-
O=S(=O)(Nc1cccc(-c2ccc(N3CCOCC3)nn2)c1)c1ccc(F)cc1F	.	.	.	.	7.6µM	.
Cc1ccc(C)c(NC(=O)c2cc(-c3cccnc3)nc3ccccc23)c1	-	-	-	-	-	?
COc1ccc(NC(=O)c2oc3ccccc3c2C)cn1	.	-	-	-	-	-
CCOc1ncccc1C(=O)OCC(=O)Nc1cccc(C(C)=O)c1	-	-	-	-	-	-
Cc1ccc(NC(=O)Nc2cccs2)nc1	?	4µM	2.2µM	?	21µM	?
COc1ccc(CNC(=O)COC(=O)c2n[nH]c3ccccc23)cc1	-	-	-	-	-	-
CCCn1c(=O)c2sccc2n2c(CCCC(=O)Nc3ccc(C)c(F)c3)nnc12	.	.	.	.	-	.
C=C(C)C(=O)N1CC2(CC(c3cccc(NC(=O)COc4ccc(Cl)cc4)c3)=NO2)C[C@@H]1C(N)=O (stereo not given in full)	.	-	-	-	12µM	-
Cc1c(C(=O)Nc2ccncc2)oc2ccccc12	-	-	-	?	19µM	?
CCOC(=O)c1c[nH]c2ccc3ccccc3c2c1=O	.	-	-	-	?	-
CCc1cccc(NCc2ccccc2-c2nnc(-c3ccccc3Cl)o2)c1	-	.	.	.	3.38µM	.
Cc1cc(C2CCCCC2)n(O)c(=O)c1	-	-	-	-	-	?
CCc1ccc(S(=O)(=O)Nc2cccc(-c3ccc4nnc(C)n4n3)c2)s1	.	-	-	-	-	-
O=C(NCc1cccnc1)c1cc(-c2cccs2)on1	-	?	?	-	?	?
CCN(CC)CCC[C@H](C)Nc1c2ccc(Cl)cc2nc2ccc(OC)cc12	-	.	.	.	.	.
COc1cc2c(cc1NC(=O)C(C)Sc1nc3ccccc3n1C)oc1ccccc12 (stereo not given)	-	-	-	-	-	-
CN1C(=O)CSc2ccc(NC(=O)N3CCN(c4ccccn4)CC3)cc21	-	-	-	-	-	?
O=C(OCc1nnc(-c2ccc(Br)cc2)o1)c1ccco1	.	-	-	-	21.3µM	-
Cn1c(SCC(=O)N2CCOCC2)nnc1-c1ccco1	.	-	-	-	-	-
O=[N+]([O-])c1ccc(CSc2nc3ccccc3o2)cc1	7.9µM	0.63µM	0.89µM	?	2.4µM	?
COc1ccc(N=Cc2ccc[nH]2)cc1	-	-	-	-	9.5µM	-
N#C/C(=C/c1cn(-c2ccccc2)nc1-c1cccc(OCc2ccc(F)cc2)c1)C(=O)NCCCn1ccnc1	-	-	-	-	?	15µM
CCO[C@H]1OC(C(=O)N2CCCCCCC2)=C[C@@H](c2coc3ccccc3c2=O)[C@@H]1CCCO	.	-	-	-	-	?
Cc1ccc(-c2cc(C(=O)Nc3nccs3)c3ccccc3n2)o1	-	-	-	-	10.7µM	-
SMILES	SMN2 splice up	NPC1 promoter act	Rab9 prom act	ELG1 genotox	FLuc modulator	ELG1 repair inh
CCOc1ccc(NC(=O)Cn2nc(C(N)=O)c3ccccc3c2=O)cc1S(=O)(=O)N1CCCC1	.	-	-	-	-	-
O=c1cc(-c2ccc3c(c2)OCO3)oc2ccccc12	12.6µM	3.16µM	3.55µM	9.2µM	?	?
COCCn1c(=O)[nH]c2cc(C(=O)Nc3nnc(C)s3)ccc21	.	-	?	?	13.5µM	?
COc1ccc(CCn2c(N)c(C(=O)NCc3ccco3)c3nc4ccccc4nc32)cc1OC	-	-	-	-	-	10µM
O=C(NCc1ccco1)c1cnn2cccnc12	-	-	-	-	-	-
Clc1ccc(OCc2nc3ccccc3[nH]2)cc1	11.2µM	2µM	1.12µM	?	3.38µM	?
COC(=O)Nc1ccc(S(=O)(=O)N2CCCc3cccc(O)c32)cc1	.	-	-	-	-	18µM
CN(C)c1cccc(C(=O)NN2C(=O)NC3(CCCCC3)C2=O)c1	.	?	?	-	-	?
